Assay outcomes deposited in PubChem by Broad Institute.
The list is not random: actives were taken first. Their share in the collection is about 3.9%.
MITF act – activators of MITF-driven TRPM1 promoter reporter, primary screen, cell-based, SK-MEL-5, luciferase, single point; activation, % at 12.5 µM; AID 588334, 2011; SK-MEL-5 TRPM1-promoter luciferase, 24 h; % of positive control, neutral wells = 0; 300,000 tested, 0.75% active;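 active = mean activation of at least 80% with every replicate also reaching 80%; inconclusive = mean reaches 80% but some replicate falls short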
Wnt act – Wnt/beta-catenin pathway activators, primary screen, cell-based, plate reader, single point; Wnt/beta-catenin reporter cell assay, activator; activation, % at 9.35 µM; 300,000 tested, 1.2% active; in the data active = activation above about 30%, passing the limit was not always enough; inconclusive = no clear call, values can overlap the other calls
esBAF inh – Bmi1 luciferase reporter increase in mESCs, primary screen, esBAF inhibitor project, mouse ES cells, Bmi1 luciferase knock-in, single point | 350,000 tested, 2% active | 24 h; 100% = twice the neutral-well signal | reporter increase, % at 12.5 µM; in the data active = activation above about 40%; inconclusive = no clear call, values can overlap the other calls;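 note: a rise in the Bmi1 reporter signal indicates esBAF inhibition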
HSF1 activator – HSF-1 activators, primary screen, NIH3T3-HGL cells, MG132 stress, luminescence, single point; NIH3T3-HGL HSF-1 luciferase reporter, 8 h; 100% = twice DMSO control signal; activation, % at 9 µM; 300,000 tested, 1.7% active; AID 504408, 2011;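 active = mean replicate activation of at least 50% with a set share of replicates each reaching 50%; inconclusive = only one of those two conditions met; inactive = mean below 50% and too few replicates reaching it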
HSF1 inhib – HSF1 inhibitors in luciferase reporter cells, primary screen, cell-based, NIH3T3, luminescence. 300,000 tested, 0.77% active. AID 2098, 2009. activity change, negative = inhibition, % at 7.5 µM (by protocol). NIH3T3-HGL HSE-luciferase, MG132-induced, luminescence 8 h; hits give low values;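 active = more than half of replicate wells show activity change below -50%, luminescence cut by over half; inconclusive = some wells, but at most half, below -50%; inactive = no replicate well below -50%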;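 note: luciferase reports HSF-1 transcriptional activity via heat shock element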
Hits are given with their value; - = inactive; ? = inconclusive; . = no result shown.

SMILES	MITF act	Wnt act	esBAF inh	HSF1 activator	HSF1 inhib
C[C@@H]1CN([C@H](C)CO)C(=O)c2cccc(NS(=O)(=O)c3ccc(F)cc3)c2O[C@H]1CN(C)Cc1ccc(Cl)c(Cl)c1	.	.	-	.	.
O=C(Nc1cccc(Cl)c1)c1cnn2cccnc12	89	.	-	-	-
CO[C@@H]1CN(C)C(=O)c2ccc(NC(=O)Nc3cc(F)ccc3F)cc2OC[C@H](C)N(C(=O)c2cnccn2)C[C@H]1C	.	.	-	.	.
COc1ccccc1-c1noc(-c2cccs2)n1	121	-	55	-	-
O=[N+]([O-])c1cc(/C=N/N2CCCCC2)ccc1Cl	99	-	.	-	-
COc1ccc(NC(=O)/C=C/c2ccccc2)cn1	121.8	.	42.2	-	-
CC(C)Oc1ccc(C2CC(=O)N(c3cccc(C(=O)O)c3)C2=O)cc1 (stereo unspecified)	-	-	56	-	-
O=C(O)CCc1nc(-c2cccs2)no1	-	.	.	-	-
CCn1c(/C=C/c2ccc(F)cc2)nc2ccccc2c1=O	-	-	-	-	-
COc1ccc(NC(=O)Nc2ccc3c(c2)CC(=O)N([C@H](C)CO)C[C@@H](C)[C@H](CN(C)S(=O)(=O)c2ccc(F)cc2)O3)cc1	.	.	-	.	.
O=C(c1cc(COc2ccc(F)cc2F)on1)N1C[C@H]2CC[C@H]1C2	-	-	46	-	-
O=C(CNC(=O)c1ccccc1Cl)N/N=C/c1ccc2c(c1)OCO2	-	-	-	-	-
CCCCC(=O)Nc1sc2c(c1C#N)CC(C)(C)OC2	91	-	-	-	-
O=C(OCn1ncc(Cl)c(Cl)c1=O)c1ccc(C(F)(F)F)cc1	.	.	-	-	-
O=C(O)C1C2C=CC(O2)C1C(=O)Nc1ccc2c(c1)OCCO2 (stereo unspecified)	.	.	.	-	-74
CCOC(=O)c1ccc2nc(C)c3c(c2c1)OC(C)C3 (stereo unspecified)	-	.	-	-	-
CCNC(=O)C[C@H]1CC[C@@H]2[C@H](COc3ccc(NC(=O)c4cc(C)on4)cc3C(=O)N2C)O1	.	.	-	.	.
COc1ccccc1-c1cc(C(=O)NC2CCCC2)no1	-	-	46	-	-
Clc1ccc(OCCCCCN2CCCC2)c(Br)c1	-	-	-	-	-
CN(C)c1ccc(/C=C(/C#N)C(=O)NCc2ccccc2)o1	-	-	48	-	-
Cc1ccccc1C(=O)Nc1ccc(Br)cn1	96	.	?	-	-
C[C@H]1CN([C@@H](C)CO)C(=O)CCCn2nncc2CO[C@H]1CN(C)S(=O)(=O)c1cn(C)cn1	.	.	-	.	.
COc1ccc(S(=O)(=O)Nc2ccc3c(c2)C(=O)N([C@H](C)CO)C[C@@H](C)[C@@H](CN(C)C(=O)NC2CCCCC2)OCCCC[C@H](C)O3)cc1	.	.	-	.	.
CCn1c(O)c(C=Nc2ccccc2)sc1=S	.	.	.	-	-
COC(=O)[C@H]1[C@H]2C[C@@H]3c4[nH]c5cc(OC)ccc5c4CCN3C[C@H]2C[C@@H](OC(=O)c2ccc(N)cc2)[C@@H]1OC	-	-	-	-	-55.5
SMILES	MITF act	Wnt act	esBAF inh	HSF1 activator	HSF1 inhib
Cc1noc(C)c1S(=O)(=O)Nc1ccc2c(c1)C(=O)N([C@H](C)CO)C[C@@H](C)[C@H](CN(C)C(=O)C1CCCCC1)OCCCC[C@@H](C)O2	.	.	-	.	.
O=C(NCCC1=CCCCC1)c1ccc(Cl)cc1	.	.	.	59.0	-
CC(C)c1ccc(OCc2ccc(C(=O)N(C)C)o2)cc1	91	45	57	-	-
CCC(=O)N[C@H]1C=C[C@@H](CC(=O)OC)O[C@H]1CO	.	.	-	.	.
COc1cccc(N=Nc2ccc3ccccc3c2O)c1	.	-	-	-	-62
C[C@H]1CN([C@@H](C)CO)C(=O)Cc2cc(NC(=O)Nc3ccc(F)cc3)ccc2O[C@@H]1CN(C)C(=O)Nc1ccc(C(F)(F)F)cc1	.	.	-	.	.
O=C(NCCCN1CCCCCC1)c1ccc2c(Cl)c3c(nc2c1)CCCC3	-	-	.	-	-
Cc1noc(C)c1S(=O)(=O)N(C)C[C@@H]1OCCCC[C@H](C)Oc2ccc(NC(=O)Nc3ccccc3)cc2C(=O)N([C@@H](C)CO)C[C@H]1C	.	.	-	.	.
Cc1noc(C)c1S(=O)(=O)N(C)C[C@H]1OCCCC[C@@H](C)Oc2ccc(NC(=O)Nc3cccc4ccccc34)cc2C(=O)N([C@@H](C)CO)C[C@@H]1C	.	.	-	.	.
Cc1ccc(-c2ccc(=O)[nH]n2)cc1	-	.	-	55	-
C[C@@H]1CN([C@H](C)CO)C(=O)c2cc(NC(=O)c3ccccc3)ccc2O[C@@H](C)CCCCO[C@H]1CN(C)S(=O)(=O)c1ccc(Cl)cc1	.	.	-	.	.
COc1cc(/C=C/c2ccc3cccc(OC)c3n2)c(OC(C)=O)c([N+](=O)[O-])c1	.	-	-	-	-
O=C1CCCCc2sc(Br)c([N+](=O)[O-])c2N1	-	-	-	132	-
CSc1ccccc1NC(=O)c1cc(-c2ccco2)on1	-	-	-	-	-
S=C(N/N=C/c1ccc(Cl)c(Cl)c1)Nc1ccccc1Cl	-	-	.	-	-
CCOC(=O)C1(CC2CCCCO2)CCN(Cc2nc3ccccc3[nH]2)CC1 (stereo unspecified)	-	-	-	-	-97
CCCNC(=O)[C@@H]1[C@@H](CO)[C@@H]2Cn3c(ccc(-c4cncnc4)c3=O)[C@H]1N2C(=O)Nc1ccccc1	.	.	-	.	.
Cc1ccc(C(=O)Nc2ccc3nc(C)sc3c2)s1	-	.	58	56	-
N#C/C(=C\c1ccc(O)c([N+](=O)[O-])c1)C(=O)NCc1ccccc1	-	47	-	-	-
O=C(Nc1ccccn1)c1sc2cc([N+](=O)[O-])ccc2c1Cl	.	-	42	-	-
COCCNC(=O)c1ccc2c(Cl)c3c(nc2c1)CCC3	100.0	35.9	?	-	-
Cc1ccccc1CN(C)C[C@@H]1OCc2cnnn2CCCC(=O)N([C@H](C)CO)C[C@@H]1C	.	.	-	.	.
COc1ccc(NC(=O)c2cc(CC(C)C)on2)cc1OC	.	-	50	-	-
COc1ccc(C(=O)Nc2cccc(/C=C/c3nc4ccccc4c(=O)[nH]3)c2)cc1	-	-	.	-	-
Cc1nn(C)c(C)c1C(C)NC(=O)c1cc(COc2ccc(F)c(F)c2)on1 (stereo unspecified)	-	-	50.7	-	-
SMILES	MITF act	Wnt act	esBAF inh	HSF1 activator	HSF1 inhib
Cc1ccc(NC(=O)C(c2ccccc2)N2CCN(CC(=O)N3CCOCC3)CC2)cc1 (stereo unspecified)	-	33	-	.	.
C[C@H]1CN([C@@H](C)CO)C(=O)c2cc(/C=C/c3ccccc3)cnc2O[C@@H]1CN(C)C(=O)C1CCOCC1	.	.	-	.	.
COC(=O)c1cccc(C(=O)N2CCCC(C(=O)c3ccccc3OC)C2)c1 (stereo unspecified)	-	-	-	59	-
CCC(C)NC(=O)c1cc2cc3ccc(OC)cc3nc2s1 (stereo unspecified)	-	45	-	-	-
CCc1csc(N2[C@@H](C#N)[C@H](c3ccc(-c4ccc(F)cc4)cc3)[C@@H]2CO)n1	.	.	-	.	.
Cc1noc(C)c1NC(=O)N(C)C[C@H]1OCCCC[C@H](C)Oc2ccc(NC(=O)c3ccccc3)cc2C(=O)N([C@@H](C)CO)C[C@@H]1C	.	.	-	.	.
O=C(c1ccccn1)N1CC[C@@H]2[C@H](CO)Nc3ccc(-c4ccccc4)cc3[C@@H]21	.	.	-	.	.
